Here are results for 43 molecules from PubChem BioAssay AID694 (Emory University Molecular Libraries Screening Center, 2007).

As usually defined, the inhibition is the relative decrease from the control value, in per cent.

Hit rate of the full screen: of about 1,300 compounds, about 25 (2%) were called active. How the calls were made is not given here. For the sample, actives were picked, then their nearest neighbours and some compounds at random.

This test concerns the target Estrogen receptor (Homo sapiens) (UniProt P03372). Kind of test: blockers of coactivator recruitment to ERα – biochemical, LOPAC library, TR-FRET, primary screen (AID 694).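 Further: receptor was agonist-bound with estradiol present during the assay.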 The settings on record: TR-FRET ERalpha-coactivator peptide binding, stronger effect = higher value. Background: In TR-FRET formats the signal depends on donor and acceptor labels being close together.

Estrogen receptor (Homo sapiens), sequence (P03372 whole entry, looked up): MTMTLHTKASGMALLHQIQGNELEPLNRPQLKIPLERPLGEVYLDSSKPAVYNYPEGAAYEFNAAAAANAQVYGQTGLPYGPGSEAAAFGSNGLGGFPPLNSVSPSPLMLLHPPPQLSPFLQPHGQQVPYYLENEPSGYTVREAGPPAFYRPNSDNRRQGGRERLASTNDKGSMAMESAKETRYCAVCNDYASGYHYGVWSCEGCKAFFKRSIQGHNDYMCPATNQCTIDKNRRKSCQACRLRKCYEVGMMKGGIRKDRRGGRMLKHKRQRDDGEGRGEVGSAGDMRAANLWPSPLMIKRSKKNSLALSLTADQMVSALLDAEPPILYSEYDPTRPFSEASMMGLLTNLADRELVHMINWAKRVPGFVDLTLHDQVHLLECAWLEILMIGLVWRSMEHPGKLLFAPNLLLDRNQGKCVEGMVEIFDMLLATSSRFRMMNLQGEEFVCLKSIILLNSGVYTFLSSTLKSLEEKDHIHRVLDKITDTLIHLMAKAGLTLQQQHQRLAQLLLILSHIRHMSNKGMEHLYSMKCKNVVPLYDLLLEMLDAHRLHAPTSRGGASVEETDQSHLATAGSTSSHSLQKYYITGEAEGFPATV

On to `O=S(=O)(c1cccc2c(Cl)cccc12)N1CCCNCC1`, for which the inhibition reads like this: (at 45 µM) -6.25% (inactive); (inhibition, at 15 µM) -1.24%.

Turning to `COc1ccc2c(c1)c(CC(=O)N1CCOCC1)c(C)n2C(=O)c1ccc(Cl)cc1`, the inhibition reads like this: (at 45 µM) 2.58% (inactive); (inhibition, at 15 µM) 0.53%.

`CC(C)(C)c1onc(OCP(=O)(O)O)c1CC(N)C(=O)O` (stereo unspecified): the inhibition runs as follows: (at 45 µM) -28.3% (inactive); (inhibition, at 15 µM) -2.65%.

With `O=[N+]([O-])c1ccc(-c2nc(-c3ccc(F)cc3)c(-c3ccncc3)[nH]2)cc1`, the inhibition is -3.67% (inactive) (at 45 µM) and -0.79% (inhibition, at 15 µM).

On to `CCCCCN(CCCCC)C(=O)C(CCC(=O)O)NC(=O)c1ccc(Cl)c(Cl)c1` (stereo unspecified), for which the inhibition is 0.49% (inactive) (at 45 µM) and 8.19% (inhibition, at 15 µM).

For the molecule `CN(C)CCOC(c1ccccc1)c1ccccc1`, the inhibition is 0% (inactive) (at 45 µM) and 1.48% (inhibition, at 15 µM).

Take `Cc1scc2c1N(C(=O)CN1CCN(C)CC1)c1ccccc1NC2=O`: the inhibition runs as follows: (at 45 µM) -3.58% (inactive); (inhibition, at 15 µM) -4.27%.

Take `N[C@@H](CCC(=O)N[C@H](CSN=O)C(=O)NCC(=O)O)C(=O)O`: the inhibition was 1.19% (inactive) (at 45 µM) and 3.44% (inhibition, at 15 µM).

As for `CC(=O)[C@H]1CCC2C3CC=C4C[C@@H](OS(=O)(=O)O)CC[C@]4(C)C3CC[C@@]21C` (stereo partly specified), the inhibition runs as follows: (at 45 µM) 0.32% (inactive); (inhibition, at 15 µM) 0.94%.

As to `CN(C)CCCCSC(=N)N`, the inhibition by setting is: (at 45 µM) -2.28% (inactive); (inhibition, at 15 µM) 0.11%.

As to `O=c1[nH]c2cc(Cl)c(Cl)cc2[nH]c1=O`, the inhibition is -4.07% (inactive) (at 45 µM) and 3.65% (inhibition, at 15 µM).

In the case of `O=C(Nc1cccc(C(=O)Nc2ccc(S(=O)(=O)O)c3cc(S(=O)(=O)O)cc(S(=O)(=O)O)c23)c1)Nc1cccc(C(=O)Nc2ccc(S(=O)(=O)O)c3cc(S(=O)(=O)O)cc(S(=O)(=O)O)c23)c1`, the inhibition was -3.86% (inactive) (at 45 µM) and -2.37% (inhibition, at 15 µM).

Regarding `NC(N)=NC(N)=Nc1cccc(Cl)c1`, the inhibition (at 45 µM) was -5.64% (inactive) and the inhibition (inhibition, at 15 µM) was -4.32%.

With `N#C/C(=C\c1ccc(O)c(O)c1)C(=O)NCCCNC(=O)/C(C#N)=C/c1ccc(O)c(O)c1`, the inhibition was 51.7% (inactive) (at 45 µM) and 37.2% (inhibition, at 15 µM).

Regarding `Nc1nc(SCc2ccc([N+](=O)[O-])cc2)c2ncn([C@@H]3O[C@H](CO)[C@H](O)C3O)c2n1` (stereo partly specified), the inhibition (at 45 µM) is -19.1% (inactive) and the inhibition (inhibition, at 15 µM) was -4.91%.

On to `OCC1NCC(O)C(O)C1O` (stereo unspecified), for which the inhibition is -2.36% (inactive) (at 45 µM) and -2.41% (inhibition, at 15 µM).

Regarding `Cn1c(=O)c2c(nc(/C=C/c3cccc(Cl)c3)n2C)n(C)c1=O`, the inhibition (at 45 µM) is 0.97% (inactive) and the inhibition (inhibition, at 15 µM) is -2.61%.

Regarding `CCNC(=O)C1OC(n2cnc3c(NCc4ccccc4)ncnc32)C(O)C1O` (stereo unspecified), the inhibition runs as follows: (at 45 µM) -1.65% (inactive); (inhibition, at 15 µM) 1.9%.

For the molecule `NC(=S)NCCCC(N)C(=O)O` (stereo unspecified), the inhibition is, setting by setting: (at 45 µM) -4.72% (inactive); (inhibition, at 15 µM) 3.62%.

Regarding `NCCC(=O)NCCc1cnc[nH]1`, the inhibition runs as follows: (at 45 µM) -9.27% (inactive); (inhibition, at 15 µM) 2.24%.

On to `Cc1cc2c(cc1Cl)N(C(=O)Nc1ccnc3ccccc13)CC2`, for which the inhibition was -4.11% (inactive) (at 45 µM) and 1.97% (inhibition, at 15 µM).

For the molecule `CC(=O)N[C@@H](CS)C(=O)O`, the inhibition was -7.68% (inactive) (at 45 µM) and -8.08% (inhibition, at 15 µM).

With `CN1CCN(c2nc3cc(C(F)(F)F)ccc3n3cccc23)CC1`, the inhibition runs as follows: (at 45 µM) -8.98% (inactive); (inhibition, at 15 µM) -4.03%.

For `CC(=O)NCCc1ccc(O)c(O)c1`, the inhibition reads like this: (at 45 µM) -22% (inactive); (inhibition, at 15 µM) -4.7%.

`CC(=O)O[C@H]1CC2(C)[C@@H](C[C@@H](O)[C@H]3[C@@]4(C)CC[C@@H](O)[C@@H](C)[C@@H]4CC[C@@]32C)C1=C(CCC=C(C)C)C(=O)O` (stereo partly specified): the inhibition (at 45 µM) was 80.4% (inactive) and the inhibition (inhibition, at 15 µM) was 14.2%.

For the molecule `NC[C@@H]1O[C@H](C23CC4CC(CC(C4)C2)C3)Cc2c1ccc(O)c2O`, the inhibition (at 45 µM) is 6.83% (inactive) and the inhibition (inhibition, at 15 µM) was -1.93%.

With `OC[C@H]1O[C@@H](n2cnc3c(NC4CCCC4)ncnc32)C(O)[C@H]1O` (stereo partly specified), the inhibition was -0.88% (inactive) (at 45 µM) and 3.03% (inhibition, at 15 µM).

As for `Cc1cnc(NC(=O)C2=C(O)c3ccccc3S(=O)(=O)N2C)s1`, the inhibition (at 45 µM) is 1.42% (inactive) and the inhibition (inhibition, at 15 µM) came to -3.85%.

As to `Cc1nc(N=Nc2cc(S(=O)(=O)O)c3cc([N+](=O)[O-])cc(S(=O)(=O)O)c3c2)c(COP(=O)(O)O)c(C=O)c1O`, the inhibition was 60.6% (inactive) (at 45 µM) and 46.2% (inhibition, at 15 µM).

As to `OC[C@H]1O[C@@H](n2cnc3c(N[C@H]4CC5CCC4C5)ncnc32)[C@H](O)[C@@H]1O` (stereo partly specified), the inhibition runs as follows: (at 45 µM) -7.11% (inactive); (inhibition, at 15 µM) -3.27%.

`COc1cc2c(CCNC(C)=O)c[nH]c2cc1O`: the inhibition is, setting by setting: (at 45 µM) -5.77% (inactive); (inhibition, at 15 µM) -3%.

As to `OC(CN1CCN(c2cccc(Cl)c2)CC1)C(c1ccccc1)c1ccccc1` (stereo unspecified), the inhibition by setting is: (at 45 µM) 3.01% (inactive); (inhibition, at 15 µM) 4.55%.

Consider `CC(C)COCC(CN(Cc1ccccc1)c1ccccc1)N1CCCC1` (stereo unspecified), for which the inhibition is, setting by setting: (at 45 µM) -5.09% (inactive); (inhibition, at 15 µM) 4.06%.

For `C=CC[C@H](N)C(=O)O`, the inhibition runs as follows: (at 45 µM) -2.53% (inactive); (inhibition, at 15 µM) -5.06%.

Consider `O=[N+]([O-])c1cccc2c(Br)[nH]nc12`, for which the inhibition is, setting by setting: (at 45 µM) -0.31% (inactive); (inhibition, at 15 µM) -5.48%.

For the molecule `Cc1nc(N=Nc2ccc(C(=O)O)cc2)c(COP(=O)(O)O)c(C=O)c1O`, the inhibition is 6.52% (inactive) (at 45 µM) and -0.22% (inhibition, at 15 µM).

For `COc1ccccc1N1CCN(CCN(C(=O)c2ccc(F)cc2)c2ccccn2)CC1`, the inhibition is -4.33% (inactive) (at 45 µM) and 1.39% (inhibition, at 15 µM).

As to `CCCCCCCCCCC/C=C\C(C)(C)/C=C\CCCC(=O)O`, the inhibition (at 45 µM) was 33.3% (inactive) and the inhibition (inhibition, at 15 µM) was 17.4%.

Consider `CCCCCC(O)CCCC(=O)O` (stereo unspecified), for which the inhibition was -5.09% (inactive) (at 45 µM) and 11.3% (inhibition, at 15 µM).

Take `N[C@@H](CCCC(=O)O)C(=O)O`: the inhibition is -21.2% (active) (at 45 µM) and 50.5% (inhibition, at 15 µM).

For the molecule `NC(CO)C(=O)NNCc1ccc(O)c(O)c1O` (stereo unspecified), the inhibition by setting is: (at 45 µM) 90.3% [fluorescence artefact?] (active); (inhibition, at 15 µM) 63.1%.

`Cc1cc(C)c(NC(=O)C[C@H](CC(=O)O)c2cccc3ccccc23)c(C(=O)N2CCC3(CCCC3)CC2)c1`: the inhibition by setting is: (at 45 µM) 4.81% (active); (inhibition, at 15 µM) 53%.

`COc1ccc2[nH]c(I)c(CCNC(C)=O)c2c1`: the inhibition (at 45 µM) was -2.05% (inactive) and the inhibition (inhibition, at 15 µM) stood at -4.11%.
